For part of these data: Results with a measured potency or affinity are listed apart.
Legend:
Design in all cases: scale not given: direction of the effect not stated beside the values
[1] = target: Protein translocase subunit SecA (Escherichia coli (strain K12)) (UniProt P10408); assay: Assay to Identify E. coli SecA ATPase Inhibitors; format: functional; details: 30 µM
[2] = target: T1, Ubiquitin-activating enzyme e1, putative (Leishmania donovani (strain BPK282A1)) (UniProt E9BSI1); assay: Leishmania donovani Ubiquitin Activating Enzyme (LdE1); format: functional; details: 30 µM
T1 sequence (whole entry): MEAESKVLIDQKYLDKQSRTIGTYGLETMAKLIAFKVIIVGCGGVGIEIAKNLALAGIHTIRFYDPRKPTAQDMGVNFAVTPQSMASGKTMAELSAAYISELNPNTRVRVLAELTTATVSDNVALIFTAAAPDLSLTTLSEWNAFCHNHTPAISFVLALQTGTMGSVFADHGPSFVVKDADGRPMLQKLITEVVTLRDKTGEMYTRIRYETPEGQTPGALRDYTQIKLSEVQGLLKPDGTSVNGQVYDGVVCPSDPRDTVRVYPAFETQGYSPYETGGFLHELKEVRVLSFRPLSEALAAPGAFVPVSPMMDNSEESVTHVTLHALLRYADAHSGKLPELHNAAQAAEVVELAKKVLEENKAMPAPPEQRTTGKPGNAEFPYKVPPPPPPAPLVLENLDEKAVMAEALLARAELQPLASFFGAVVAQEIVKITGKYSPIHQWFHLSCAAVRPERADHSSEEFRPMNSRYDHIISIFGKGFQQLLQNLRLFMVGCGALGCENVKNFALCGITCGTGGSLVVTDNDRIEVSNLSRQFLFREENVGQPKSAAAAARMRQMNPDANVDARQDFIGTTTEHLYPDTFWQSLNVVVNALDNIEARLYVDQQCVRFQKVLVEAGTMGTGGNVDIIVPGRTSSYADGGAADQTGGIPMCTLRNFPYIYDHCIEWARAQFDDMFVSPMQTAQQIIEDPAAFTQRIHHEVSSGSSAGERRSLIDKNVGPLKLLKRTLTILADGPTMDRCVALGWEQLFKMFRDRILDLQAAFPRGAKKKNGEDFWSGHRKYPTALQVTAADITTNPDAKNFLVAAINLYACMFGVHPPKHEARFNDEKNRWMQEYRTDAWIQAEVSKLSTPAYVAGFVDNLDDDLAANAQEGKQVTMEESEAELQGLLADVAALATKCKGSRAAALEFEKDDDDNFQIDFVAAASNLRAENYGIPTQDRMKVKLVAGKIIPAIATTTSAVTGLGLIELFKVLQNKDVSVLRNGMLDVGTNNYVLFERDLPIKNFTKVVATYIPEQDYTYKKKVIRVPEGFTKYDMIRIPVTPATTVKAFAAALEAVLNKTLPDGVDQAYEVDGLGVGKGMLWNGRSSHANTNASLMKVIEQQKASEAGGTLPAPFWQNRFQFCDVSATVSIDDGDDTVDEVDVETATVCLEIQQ

[3] = target: AMP-activated protein kinase, AMPK (Homo sapiens) (UniProt P54646+O43741+P54619+Q9UGJ0+Q9Y478+Q13131+Q9UGI9); assay: AMP-dependent Kinase enzyme assay. An in vitro enzyme assay that detects ADP turnover that is directly proportional to AMPK activity. This uses naive AMPK that is activated during the assay with MK-8722; format: functional; details: 30 µM
[4] = target: Sialic acid-binding Ig-like lectin 9 (Homo sapiens) (UniProt Q9Y336); assay: Hs-Siglec9 ALPHAscreen SOP 20170721; details: 10 µM
Trypanosoma cruzi = assay: Trypanosoma cruzi phosphomannomutase and mannose-1-phosphate guanylyltransferase assay; format: functional; details: 10 µM
[5] = target: T2, Arginase-2, mitochondrial (Homo sapiens) (UniProt P78540); assay: in vitro enzyme assay to detect the production of urea directly proportional to the activity of Arginase II; format: functional; details: 33.3 µM; also: in the data most compounds retested in dose-response had high values
T2 sequence (whole entry): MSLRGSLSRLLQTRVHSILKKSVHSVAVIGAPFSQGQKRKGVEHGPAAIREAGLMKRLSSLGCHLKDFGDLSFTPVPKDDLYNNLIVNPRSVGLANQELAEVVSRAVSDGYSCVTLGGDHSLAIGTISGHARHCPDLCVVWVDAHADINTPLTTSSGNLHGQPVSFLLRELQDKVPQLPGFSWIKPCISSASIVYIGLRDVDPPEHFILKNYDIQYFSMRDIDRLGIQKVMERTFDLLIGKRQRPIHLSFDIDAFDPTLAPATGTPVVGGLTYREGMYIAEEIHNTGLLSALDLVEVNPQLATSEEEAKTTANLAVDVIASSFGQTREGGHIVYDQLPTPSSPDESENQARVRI

[6] = target: T3, Proteasome subunit beta (Trypanosoma cruzi) (UniProt O96673); assay: Trypanosoma cruzi proteasome chymotrypsin-like activity (TcProtChymo) assay.; also: in the data most compounds retested in dose-response had high values; format: functional; details: 9.37 µM
T3 sequence (whole entry): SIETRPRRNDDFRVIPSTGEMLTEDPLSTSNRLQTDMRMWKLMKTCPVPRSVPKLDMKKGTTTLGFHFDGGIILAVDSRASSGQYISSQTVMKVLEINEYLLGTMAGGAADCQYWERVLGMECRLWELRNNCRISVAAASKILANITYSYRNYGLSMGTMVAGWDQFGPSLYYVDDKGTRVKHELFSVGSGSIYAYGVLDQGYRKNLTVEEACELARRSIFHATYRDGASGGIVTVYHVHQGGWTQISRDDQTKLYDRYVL

Homo sapiens = species: Homo sapiens; assay: To identify inhibition of the IFN signalling (Jak-Stat) pathway via expression of an eGFP reporter gene under the control of an IFN-stimulated response element (ISRE) containing MxA promoter.; format: functional; details: 30 µM
[7] = target: T4, Tyrosyl-tRNA synthetase, putative (Trypanosoma cruzi (strain CL Brener)) (UniProt Q4DSP6); assay: Trypanosoma cruzi tyrosyl tRNA synthetase (TcYRS) _High Tyrosine SOP; format: functional; details: 30 µM; also: in the data most compounds retested in dose-response had high values
T4 sequence (whole entry): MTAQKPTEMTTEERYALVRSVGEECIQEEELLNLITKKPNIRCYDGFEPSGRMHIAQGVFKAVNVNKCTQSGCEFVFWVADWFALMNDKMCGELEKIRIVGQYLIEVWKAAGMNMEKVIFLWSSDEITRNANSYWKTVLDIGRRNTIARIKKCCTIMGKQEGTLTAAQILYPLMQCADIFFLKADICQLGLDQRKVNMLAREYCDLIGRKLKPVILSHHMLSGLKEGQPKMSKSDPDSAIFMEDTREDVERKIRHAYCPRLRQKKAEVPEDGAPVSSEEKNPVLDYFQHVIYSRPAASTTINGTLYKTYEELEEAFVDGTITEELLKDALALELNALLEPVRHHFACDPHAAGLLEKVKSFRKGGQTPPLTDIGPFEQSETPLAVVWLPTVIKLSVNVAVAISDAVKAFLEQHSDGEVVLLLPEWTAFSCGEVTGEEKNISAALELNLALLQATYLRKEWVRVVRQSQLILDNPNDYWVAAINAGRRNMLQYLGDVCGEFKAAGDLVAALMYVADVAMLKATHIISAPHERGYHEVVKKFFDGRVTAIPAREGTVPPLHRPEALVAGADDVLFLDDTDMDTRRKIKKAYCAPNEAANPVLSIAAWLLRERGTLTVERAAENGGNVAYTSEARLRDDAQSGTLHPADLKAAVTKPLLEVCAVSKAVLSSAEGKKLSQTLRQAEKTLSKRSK

[8] = target: T4, Tyrosyl-tRNA synthetase, putative (Trypanosoma cruzi (strain CL Brener)); assay: Trypanosoma cruzi tyrosyl tRNA synthetase (TcYRS) SOP; format: functional; details: 30 µM
[9] = target: Chromo domain-containing protein 1 (Saccharomyces cerevisiae (strain ATCC 204508 / S288c) (Baker's yeast)) (UniProt P32657); assay: ScCHD-1 Enzyme Inhibition Assay; format: functional; details: 30 µM; also: in the data most compounds retested in dose-response had high values
Chain of Chromo domain-containing protein 1 (Saccharomyces cerevisiae (strain ATCC 204508 / S288c) (Baker's yeast)) (P32657 whole entry, the tested form may be a part): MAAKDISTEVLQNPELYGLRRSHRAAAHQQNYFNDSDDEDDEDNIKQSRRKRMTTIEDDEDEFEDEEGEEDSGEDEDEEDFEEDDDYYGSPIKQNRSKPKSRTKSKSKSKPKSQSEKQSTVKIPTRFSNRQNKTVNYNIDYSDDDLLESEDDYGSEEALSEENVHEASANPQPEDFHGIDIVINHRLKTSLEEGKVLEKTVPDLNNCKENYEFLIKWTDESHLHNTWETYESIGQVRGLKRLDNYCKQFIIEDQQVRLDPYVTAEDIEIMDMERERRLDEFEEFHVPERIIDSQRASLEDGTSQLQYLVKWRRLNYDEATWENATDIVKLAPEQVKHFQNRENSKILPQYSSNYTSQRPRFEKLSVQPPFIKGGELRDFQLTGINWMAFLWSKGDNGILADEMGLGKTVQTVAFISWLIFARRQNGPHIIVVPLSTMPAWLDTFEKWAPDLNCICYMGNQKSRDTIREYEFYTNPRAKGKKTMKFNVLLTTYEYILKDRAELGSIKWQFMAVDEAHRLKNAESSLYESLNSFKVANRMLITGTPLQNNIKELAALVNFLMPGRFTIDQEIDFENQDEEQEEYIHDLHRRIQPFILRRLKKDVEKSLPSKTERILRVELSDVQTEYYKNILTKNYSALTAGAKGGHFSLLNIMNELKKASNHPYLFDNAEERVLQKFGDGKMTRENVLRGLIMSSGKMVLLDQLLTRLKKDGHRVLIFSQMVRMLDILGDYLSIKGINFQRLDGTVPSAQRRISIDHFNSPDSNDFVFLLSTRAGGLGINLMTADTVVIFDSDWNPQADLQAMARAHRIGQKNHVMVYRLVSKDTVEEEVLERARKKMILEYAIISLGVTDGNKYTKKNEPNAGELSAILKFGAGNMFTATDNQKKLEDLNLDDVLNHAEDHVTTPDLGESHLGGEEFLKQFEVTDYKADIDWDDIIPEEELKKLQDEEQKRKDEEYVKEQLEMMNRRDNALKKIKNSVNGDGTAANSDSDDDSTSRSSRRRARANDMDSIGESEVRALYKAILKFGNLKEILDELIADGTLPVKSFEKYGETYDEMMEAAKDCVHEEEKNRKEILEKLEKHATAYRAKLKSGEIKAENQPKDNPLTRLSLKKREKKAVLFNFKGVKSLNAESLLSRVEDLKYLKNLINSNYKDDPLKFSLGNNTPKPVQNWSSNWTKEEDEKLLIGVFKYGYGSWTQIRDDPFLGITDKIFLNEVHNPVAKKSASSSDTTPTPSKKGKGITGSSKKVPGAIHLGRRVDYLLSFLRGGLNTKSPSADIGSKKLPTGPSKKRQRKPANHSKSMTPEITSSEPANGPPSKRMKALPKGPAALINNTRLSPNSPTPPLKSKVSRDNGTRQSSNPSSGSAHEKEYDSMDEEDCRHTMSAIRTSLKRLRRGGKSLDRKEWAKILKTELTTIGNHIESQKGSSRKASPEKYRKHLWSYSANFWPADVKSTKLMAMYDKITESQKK

Chain of Sialic acid-binding Ig-like lectin 9 (Homo sapiens) (Q9Y336 whole entry): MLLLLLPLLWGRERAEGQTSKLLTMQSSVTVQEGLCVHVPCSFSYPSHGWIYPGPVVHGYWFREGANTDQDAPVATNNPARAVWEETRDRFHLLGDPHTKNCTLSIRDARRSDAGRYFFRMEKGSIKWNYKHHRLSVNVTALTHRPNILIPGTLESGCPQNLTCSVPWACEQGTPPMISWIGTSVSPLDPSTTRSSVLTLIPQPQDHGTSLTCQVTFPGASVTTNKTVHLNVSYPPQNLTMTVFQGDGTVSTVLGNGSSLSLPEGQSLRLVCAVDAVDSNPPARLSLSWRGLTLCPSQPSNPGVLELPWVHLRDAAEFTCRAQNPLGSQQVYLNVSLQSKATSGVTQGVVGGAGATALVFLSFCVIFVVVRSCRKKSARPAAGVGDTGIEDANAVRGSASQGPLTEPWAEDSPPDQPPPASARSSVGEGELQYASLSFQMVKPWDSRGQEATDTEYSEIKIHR
Chain of Protein translocase subunit SecA (Escherichia coli (strain K12)) (P10408 whole entry): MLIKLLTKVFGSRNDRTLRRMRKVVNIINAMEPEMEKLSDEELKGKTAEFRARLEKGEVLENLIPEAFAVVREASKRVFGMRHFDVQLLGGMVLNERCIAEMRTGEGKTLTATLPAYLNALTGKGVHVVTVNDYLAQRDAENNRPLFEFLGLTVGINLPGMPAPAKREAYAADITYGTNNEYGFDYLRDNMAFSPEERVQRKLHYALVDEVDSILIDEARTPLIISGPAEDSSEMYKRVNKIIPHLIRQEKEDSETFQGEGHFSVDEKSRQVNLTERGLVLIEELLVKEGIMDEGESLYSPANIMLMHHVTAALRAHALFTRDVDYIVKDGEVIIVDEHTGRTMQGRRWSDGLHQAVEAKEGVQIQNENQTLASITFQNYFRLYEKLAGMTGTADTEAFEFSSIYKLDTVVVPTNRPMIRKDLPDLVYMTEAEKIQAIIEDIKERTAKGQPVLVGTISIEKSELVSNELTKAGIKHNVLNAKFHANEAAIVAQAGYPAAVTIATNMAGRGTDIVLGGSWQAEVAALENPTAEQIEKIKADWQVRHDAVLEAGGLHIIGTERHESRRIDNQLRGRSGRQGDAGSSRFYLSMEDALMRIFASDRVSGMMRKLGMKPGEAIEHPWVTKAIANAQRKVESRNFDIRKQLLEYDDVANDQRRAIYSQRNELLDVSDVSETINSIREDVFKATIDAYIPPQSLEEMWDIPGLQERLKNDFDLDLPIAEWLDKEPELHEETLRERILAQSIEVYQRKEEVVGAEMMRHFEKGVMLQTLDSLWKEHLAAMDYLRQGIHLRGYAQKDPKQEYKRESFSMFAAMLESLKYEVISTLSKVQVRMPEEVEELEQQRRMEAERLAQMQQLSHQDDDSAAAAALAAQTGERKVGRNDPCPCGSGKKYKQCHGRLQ

Compound	Percent Effect [1] [%]	Percent Effect [2] [%]	Percent Effect [3] [%]	Percent Effect [4] [%]	Percent Effect (Trypanosoma cruzi) [%]	Percent Effect [5] [%]	Percent Effect [6] [%]	Percent Effect (Homo sapiens) [%]	Percent Effect [7] [%]	Percent Effect [8] [%]	Percent Effect [9] [%]
c1ccc(OCC2CC3(CCN(c4ncccn4)CC3)CO2)nc1 (stereo unspecified)	-0.807	1.33	3.04	-2.52	-1.57	-5.46	10.9	14	0	-2.56	-5.94
CC(=O)NCC(=O)N1C[C@H](OCc2cccnc2)[C@H]2COC[C@H]21	-4.16	2.7	1.91	2.9	-4.49	2.5	12.3	5.47	4.95	6.1	-2.54
N#Cc1cccc(SCCS(N)(=O)=O)c1	-3.48	1.39	-2.94	14.2	5.15	-9.27	15.3	7.55	0	5.13	-3.3
CN(C)S(=O)(=O)N1CCC(Oc2ccccn2)CC1	-2.83	2.6	2.73	-0.581	-6.41	-7.1	14.1	-7.21	6.35	-1.28	-7.73
COCc1cccc(CNC(=O)CN2CCCC2c2noc(C)n2)c1 (stereo unspecified)	-2.68	23.7	-2.93	3.2	5.83	-2.68	15.5	1.75	4.41	24.4	-13
Cc1ccc(-c2cc(N)c(=O)n(CC(=O)NC3CCCCC3)n2)s1	-4.68	6.76	14.2	4.48	-4.74	4.41	8.42	15.6	1.07	6.49	-8.72
CCCNC(=O)c1cc2c([nH]c1=O)CC(c1cccs1)CC2=O (stereo unspecified)	0.191	14.7	13.3	3.54	3.34	-0.88	7.58	21	-4.23	12.8	-7.37
Cn1cnc(S(=O)(=O)NCCCN2CCCCCC2)c1Cl	-4.4	8.11	-5.51	10.5	-3.49	1.6	6.49	4.76	5.42	6.17	-6.58
COc1ccc(CNC(=O)Nc2cccnc2N2CCCC2)cc1O	-2.46	16.2	-3.7	16.1	4.81	-7.62	1.62	7.88	2.46	16.1	-7.7
O=C1CCC2(CCN(Cc3cc(F)ccc3Cl)CC2)CN1C1CCCC1	0.0694	13.3	-4.38	3.44	3.99	0	18.1	18.2	7.1	13.6	-2.27
Cc1ccc(OCC(=O)NCc2ccccc2F)nc1	-2.7	19.2	-0.689	12.5	4.56	-2.4	8.13	13.8	7.29	13.6	-4.08
COc1cc(NC(=O)c2ccccc2F)c(C(=O)N(C)C)cc1OC	1.19	5.2	0.986	2.38	-7.96	-8.28	18.8	-4.11	3.23	11.1	-2.46
CCc1nnc2n1CCN(C(=O)c1ccc3[nH]cnc3c1)C2	-7.1	12.5	-11.5	41.5	6.9	3.97	10.2	0.294	3.16	15.4	-13.2
CCc1n[nH]c(C2CN(C(=O)c3cnc[nH]3)CCO2)n1 (stereo unspecified)	-4.08	7.79	7.86	7.55	0.686	4.84	9.62	1.28	2.86	-11.8	-9.8
COc1ccc(C2(CNC(C)c3nnc(C)o3)CCCCC2)cc1 (stereo unspecified)	-1.33	-8.11	-8.86	6.11	8.69	-4.76	6.03	5.78	0.529	0	0.233
c1coc(-c2noc(CN3CCC(c4ccn[nH]4)CC3)n2)c1	-1.24	5.41	-3.37	31.9	5.02	0	16.4	3.15	-1.59	7.32	-4.25
Cc1cnn(Cc2cc(F)ccc2F)c1NC(=O)NC1CC1	-4.44	16	-4.15	41.4	5.94	29.7	15.5	10.9	-16.9	21	-4.35
COCC1Cn2nnc(-c3cnn(C)c3)c2CN1Cc1ccco1 (stereo unspecified)	-2.03	2.7	-7.24	5.87	1.37	23.8	9.72	-17.4	11.9	15.8	-5.92
Cn1ccc(C(=O)N2CCC[C@]3(C[C@@H](OCc4ccccn4)CO3)C2)n1	-3.65	13.5	2.83	-1.64	-2.64	8.6	15.1	2.73	8.65	17.9	-1.5
CCCS(=O)(=O)NCc1cccnc1OCC	0.771	2.6	-1.14	3.55	1.28	-5.52	6.32	13.3	1.07	-1.24	-7.12
CC(C)NC(=O)c1n[nH]c(-n2cnnc2)n1	-5.17	9.33	-5.08	5.32	1.77	-4.05	2.77	2.63	4.23	10.3	-8.26

From ChEMBL document CHEMBL3988442, “University of Dundee, Small-Polar-MMV Screening Library” (2021)
